Laboratory results: PubChem BioAssay (NCATS)
Results filed as inconclusive are left out. The source made the active and inactive calls. Calls follow the shape of the dose curve; as a rule, active = well fitted inhibition curve with a large enough effect; inconclusive = small, poorly fitted or top-dose-only effect; inactive = flat fitted curve, though single readings scatter.

test: qHTS for Inhibitors of Plasmodium falciparum (HB3) proliferation (AID 504318); also: nearly all actives have a fitted effect of over 60% in size; conditions: P. falciparum HB3 in erythrocytes, SYBR Green DNA, 72 h; series mostly up to 7.21 µM
From the text: Plasmodium falciparum is a virulent malarial parasite that kills 1-2 million people worldwide each year. Malaria not only inflicts tremendous suffering and morbidity on the human population, but has dramatically influenced the course of civilization with profound sociological and economic implications (Shah, S. 2010). Transmitted by mosquitoes, the sporozoite form of the parasite enters the blood stream to infect hepatocytes, where they become merozoites that infect red blood cells (erythrocytes). Within erythrocytes, merozoites begin a […] cycle of growth and division, after which the parasite is released to infect new red blood cells. Gametocytes, which form within erythrocytes as well, circulate in the bloodstream and are ingested by the mosquito, thereby completing the life cycle (see CDC website). To profile malarial lines for differential chemical responses and to identify inhibitors of malarial growth, an assay that measures P. falciparum growth and replication within erythrocytes was employed. This assay uses a DNA binding fluorescent dye (SYBR Green) to detect parasite DNA following cell lysis. Because mature erythrocytes lack DNA, only Plasmodium-derived DNA is detected. The P. falciparum line cp250, derived from a malarial isolate from Cambodia, (Mu, J., et al. 2010) was added to the panel of lines, Dd2, HB3, 7G8 and GB4 in this study. Laboratory of Assay Development and Screening Technology [ADST] and NIH Chemical Genomics Center [NCGC] Boston University, Chemistry Department, Center for Chemical Methodology and Library Development [CMLD-BU] NIH National Institute of Allergy and Infectious Diseases [NIAID]
ADST Assay Protocol Summary: The 1536-well SYBR Green viability assay was based on the method of Bennett et al (2004) and described previously in 1536-well format (Yuan J., et al. 2009). For screening 3 ul culture medium was dispensed into 1536 well black clear bottom plates (Aurora Biotechnologies) using a Multidrop Combi (Thermo Fisher Scientific Inc.), 23 nL compounds in DMSO were added by a pin transfer (Cleveland, P.H. and Koutz, P.J, 2005) using a pin tool-based delivery system (Kalypsys), and 5 ul of erythrocytes infected with P. falciparum one of five lines (cp250, Dd2, HB3, 7G8 or GB4, 0.3% parasitemia, 2.5% hematocrit final concentration) were added. The plates were incubated at 37C in a humidified incubator in 5% CO2 for 72 h, and 2 ul lysis buffer (20 mM Tris HCl, 10 mM EDTA, 0.16% saponin, 1.6% triton X, 10X SYBR Green I (supplied as 10,000X final concentration by Invitrogen) was added to each well. The plates were mixed for 25 sec with gentle shaking and incubated overnight at room temperature in the dark. The following morning, fluorescence intensity at 485(14) nm excitation and 535(25) nm emission wavelengths was measured on an EnVision (Perkin Elmer) plate reader. Plate reads were normalized relative to the control inhibitor (0.29 uM artemisinin) and vehicle (DMSO) wells present on each plate and then corrected by an algorithm using vehicle-only control plates at the beginning and end of the compound plate stack. References Shah, S. (2010). The Fever: how malaria has ruled humankind for 500,000 years. New York, Sarah Crichton Books. CDC web site, http://www.cdc.gov/malaria/about/biology/index.html Mu, J., Myers, R.A., Jiang, H., Liu, S., Ricklefs, S., Waisberg, M., Chotivanich, K., Wilairatana, P., Krudsood, S., White, N.J., et Plasmodium falciparum genome-wide scans for positive selection, recombination hot spots and resistance to antimalarial drugs Nature Genetics 2010, 42, pp 268-271 Bennett TN, Paguio, M., Gligorijevic, B., Seudieu, C., Kosar, A. D., Davidson, E., and Roepe, P. D. Novel, rapid, and inexpensive cell-based quantification of antimalarial drug efficacy Antimicrobial Agents Chemother. 2004, 48(5): pp 1807-10 Yuan J, Johnson RL, Huang RL, Wichterman J, Jiang HY, Hayton K, Fidock DA, Wellems TE, Inglese J, Austin CP, Su XZ. […]
Potency is read from the fitted curve at half-maximal effect.

Potency, active:
CC12C=C(C=Cc3ccc(Br)cc3)C(C)(C1)[C@H](c1ccc(Br)cc1)CC2=O (stereo not given in full) 1.69 µM, CCCNC(=O)N1C2=NC(C(=O)OC)=C(C(=O)OC)[C@@H]3N(C)c4ccc(OC)cc4[C@]23C[C@H]1C(=O)OC 2.94 µM

Potency, inactive:
COc1ccc(-c2nc(-c3ccccc3)oc2Nc2ccccc2C)cc1, CC#CCN1C(=O)NC(c2ccccc2)C(C#N)=C1C (stereo not given), CC=COC(=O)N[C@@H](c1ccccc1)[C@]1(C(C)=O)CCOC1=O, CN1c2ccccc2[C@@]2(O)C(=O)[C@@]1(C)[C@@H]1C=CCC[C@H]12, C=CC1=C2C=C(C3CC3)N(CCOC)C=C2C(=O)C(C)(OC(=O)c2ccco2)C1=O (stereo not given), Cc1cc(O)cc(O)c1C(=O)OC1(C)C(=O)C=C2C=C(C=CCO)OC=C2C1=O (stereo not given), COc1ccc2c(c1)[C@@]1(OCCC=C[C@@H]1C)C(=O)N2CC=C(C)CCC=C(C)C, COc1cccc([C@H]2Oc3ccc(OC)cc3C(=NOC[C@@H](C)[C@H](OCc3ccccc3)C(C)C)[C@H]2O)c1, C=C(C(C)=O)C(O)c1ccc(C(F)(F)F)cc1 (stereo not given), C#CC1(O)C2C=C(OC)C(=O)C1C(c1ccccc1)C2C (stereo not given), Cc1ccc(S(=O)(=O)OCCc2ccccc2)cc1, CCC(=O)OC1(C)C(=O)C=C2C=C(CCCC(=O)OC)OC=C2C1=O (stereo not given), COc1ccc(O[C@H]2C=C[C@@H](c3ccccc3)O[C@H]2COC(=O)CCC(C)=NO[C@@H]2O[C@H](COC(C)=O)[C@@H](OC(C)=O)[C@H](OC(C)=O)[C@@H]2OC(C)=O)cc1, CCCCc1nc2c(c3c1C[C@H](C)OC3)CN(S(=O)(=O)c1ccc(NC(C)=O)cc1)CC2, C=CCCN1C=C(C(=O)OCC)C(c2ccccc2)NC1=O (stereo not given), CCN1C(=O)NC(c2cccs2)C(C(C)=O)=C1C (stereo not given), C=CC[C@@H]1C=C[C@H](ON=C(C)CCN2CCCCc3nc(C)c(C)cc32)[C@H](CO)O1, C#CCCOC(=O)N1C2=NC(C(=O)OC)=C(C(=O)OC)[C@@H]3N(C)c4ccccc4[C@]23C[C@H]1C(=O)OC, CC(=O)OC[C@H]1O[C@@H](ON=C(C)CCC(=O)OC[C@H]2O[C@H](C#Cc3ccccc3)C=C[C@H]2Oc2ccc(C)cc2)[C@H](OC(C)=O)[C@@H](OC(C)=O)[C@H]1OC(C)=O, CCCC[C@]12Cc3cc(C#N)ccc3[C@H](O1)c1c(c3cc(F)ccc3oc1=O)O2, COC(=O)C1(C)C=C(Nc2ccc(OC)cc2)C(=O)N1c1ccc(OC)cc1 (stereo not given), COc1ccc([C@]23Cc4c(ccc5ccccc45)[C@H](O2)c2c(cc(-c4ccccc4)oc2=O)O3)cc1, C=CCN1C(=O)[C@@]2(CC(C)=C[C@@H](COc3ccccc3)O2)c2ccccc21, C[C@H]1[C@H](N=[N+]=[N-])[C@H](O)CCO[C@@H]1c1ccccc1, CCCCC1=CC2=CC(=O)C(C)(OC(=O)c3cnc4ccccc4n3)C(=O)C2=CO1 (stereo not given), CCOC(=O)C1=C(CCl)NC(=O)N(C(C)=O)C1c1ccccc1 (stereo not given), C[C@@H]1C=CCCO[C@]12C(=O)N(Cc1ccc(Br)cc1)c1cccc(Br)c12, C[C@@H]1C=CCC(=O)N2[C@H](CC(=O)N[C@@H]1c1ccccc1)C[C@@H](C)[C@@H]2c1ccccc1, CC(=O)OC[C@H]1O[C@H](CCON=C(C)CCC(=O)OC[C@H]2O[C@H](C#Cc3ccccc3)C=C[C@H]2Oc2ccc(C)cc2)C=C[C@H]1OC(C)=O, COc1ccc(NC(=O)N2CCc3nc(-c4ccccc4)c4c(c3C2)CO[C@@H](C)C4)cc1, Cc1ccc(S(=O)(=O)n2c3ccccc3c3nnc(C(=O)c4ccccc4)nc32)cc1, C[C@H]1Cc2c(-c3ccccc3)nc3c(c2CO1)CN(C(=O)NCc1ccco1)CC3, C=CC[C@@H]1C=C[C@H](ON=C[C@@H](C)[C@H](OCc2ccccc2)C(C)C)[C@H](CO)O1, COC(=O)N1C(C2CC2)=Cc2ccccc2C1CC(C)=O (stereo not given), COC(=O)N[C@@H](c1ccco1)C(C(C)=O)C(=O)OC (stereo not given in full), C=CCN=C1NC(c2cccc(C(F)(F)F)c2)C(C(=O)OC)=C(C)N1Cc1ccccc1 (stereo not given), CC=COC(=O)N[C@@H](c1cccc(C)c1)[C@]1(C(=O)OCC)CCCC1=O, COC(=O)C[C@H]1c2ccccc2[C@@H]2C(=C[C@@H](C)[C@H]3C(=O)NC(=O)[C@H]32)N1C(=O)OC
